# ChEMBL document CHEMBL3988442, “University of Dundee, Small-Polar-MMV Screening Library” (2021)
# About 960 (1.5%) of roughly 66,000 compounds showed an effect of 50% or more. This excerpt belongs to a sample that is enriched for strong results.
# Tested on: Trypanosoma brucei
# Experiment: Trypanosoma brucei 72 hour study
# Assay type: functional, organism-based
# Parameters: scale not given: in the data most compounds retested in dose-response had high values
Structure (SMILES),"Percent Effect (30.3 µM, […]) [%]","Percent Effect (30 µM, 30.03 µM) [%]"
CCC1(O)CCCN(c2ncnc3c2c(C)nn3C)C1 (centres undefined),,27.55
COCCN1CCC(CNC(=O)Nc2ccc(-c3ccccc3)cc2)C1 (centres undefined),100.6,
Cc1nc[nH]c1CN1CCN(C(=O)CN2CCCC2)[C@H]2CS(=O)(=O)C[C@H]21,,8.106
CCCN(C(=O)c1cnccn1)c1nc2c(s1)CCc1c-2cnn1C,47.96,
O=C(O)C(F)(F)F.O=C(c1cscn1)N1CCCC2(CCN2Cc2cccc(F)c2)C1 (centres undefined),27.36,
O=C(O)C1CN(c2cncc(Cc3ccccc3F)n2)C1,-23.43,
Cl.OC1(c2ccc(F)cc2)CCN(Cc2ccccc2N2CCCC2)CC1,-34.29,
CS(=O)(=O)NCc1cncc2c1CCN(C(=O)N1CCCC1)C2.Cl,-11.25,
Cc1nnc(N2CC[C@H](OCC3CC3)[C@@H](Cc3ccccc3)C2)s1.O=C(O)C(F)(F)F,,-16.49
Cc1ccc(N2Cc3nc(=O)n(C(C)C)n3C2=O)cc1,,-28.54
Cc1nnc2ccc(N3CCC(C(=O)Nc4nccs4)CC3)nn12,,0.472
Cc1nccn1CCCn1cncc1-c1ccc2c(c1)CCC(C)N2C.Cl (centres undefined),17.11,
CN(C)C[C@@H]1C[C@@H]2CN(C(=O)c3ccoc3)CC[C@@H]2N1CC1CC1.O=C(O)C(F)(F)F,-22.29,
Cn1cc(N2CCC3(CCCN(Cc4ccc(F)cc4)C3)C2=O)cn1.O=C(O)C(F)(F)F (centres undefined),,66.19
O=C(NCc1cccs1)[C@H]1CO[C@H]2CCN(C3CCCC3)C[C@H]2C1.O=C(O)C(F)(F)F,-53.03,
O=C(NCC1CCOC1)N1CCN(Cc2ccc3c(c2)OCO3)CC1 (centres undefined),1.586,
Cc1cc(N2C[C@H](C3CC3)[C@@H](N)C2)nc(N2CCCCC2)n1,,-8.75

Structure (SMILES),"Percent Effect (30.3 µM, […]) [%]","Percent Effect (30 µM, 30.03 µM) [%]"
CN(C)C(=O)COC[C@]12COC[C@H]1CN(Cc1ccccc1)C2.O=C(O)C(F)(F)F,-79.79,
COc1cc(CCC(=O)N2CCC(c3cc4ncccc4[nH]3)CC2)on1,13.01,
Cc1noc(C)c1C(=O)N1CC[C@]2(C[C@@H](OCc3cccnc3)CO2)C1.O=C(O)C(F)(F)F,-230.9,
CCN(CC)S(=O)(=O)c1ccc(CNC(=O)c2cc(C)on2)cc1,58.42,
CC(C)CNC(=O)[C@H]1CCS(=O)(=O)[C@@H]2CN(Cc3ccc(F)cc3)C[C@H]12.O=C(O)C(F)(F)F,-43.77,
CC(Nc1cccc(F)c1C#N)c1cccc(S(N)(=O)=O)c1 (centres undefined),,70.17
CN(Cc1cccnc1)C1CC2(CCN(Cc3ccccn3)CC2)C1.O=C(O)C(F)(F)F.O=C(O)C(F)(F)F.O=C(O)C(F)(F)F,-569.4,
Cn1nc(C2CNCCO2)cc1CCOc1ccc(C(F)(F)F)cc1 (centres undefined),20.05,
O=C(O)C(F)(F)F.O=C([C@@H]1C[C@@H]2CCN(C3CCOCC3)C[C@@H]2O1)N1CCCC1,-37.65,
O=C(NCC1OCCc2cn(CC3CC3)nc21)c1ccsc1 (centres undefined),,104.3
CCOCCCNCc1cc2c(C)cc(C)cc2n2c(=O)n(C)nc12,2.995,
CC1=N[C@@]2(CC[C@@H]3CN(Cc4ccccc4F)C[C@@H]32)C(=O)N1CC1CC1.O=C(O)C(F)(F)F,,55.44
CC[C@H](C)[C@H](N)C(=O)N1CC(=O)c2sc(NCc3ccccc3)nc2C1,35.54,
CSc1ccc(CN2CCCC3(CNC(=O)c4ccccc4O3)C2)cc1 (centres undefined),60.61,
CCC(=O)NCC(c1ccc(SC)cc1)N1CCc2sccc2C1 (centres undefined),-2.044,
O=C(O)C(F)(F)F.O=C([C@@H]1C[C@@H]2CCN(c3cccc(F)c3)C[C@H]2O1)N1CCCC1,-10.13,
O=C(Nc1cccnc1)[C@@H]1CCO[C@@H]2CCN(Cc3cccnc3)C[C@@H]21.O=C(O)C(F)(F)F.O=C(O)C(F)(F)F.O=C(O)C(F)(F)F,,-27.43
